The record followed here is paper PMC7862700, “An all-to-all approach to the identification of sequence-specific readers for epigenetic DNA modifications on cytosine”.

What all share (assay): DAPPL (digital affinity profiling via proximity ligation, sequencing); 10 mM Tris-HCl pH 7.5, 50 mM NaCl, 1 mM DTT, 4% glycerol, room temperature, 30 min; GST-TFs on glutathione beads, 16-mer random dsDNA library, 0.1% formaldehyde crosslink after washing; high values mean tight binding
One assay has as its target T1, FEV (Homo sapiens, UniProt Q99581 1-238).
T1 sequence: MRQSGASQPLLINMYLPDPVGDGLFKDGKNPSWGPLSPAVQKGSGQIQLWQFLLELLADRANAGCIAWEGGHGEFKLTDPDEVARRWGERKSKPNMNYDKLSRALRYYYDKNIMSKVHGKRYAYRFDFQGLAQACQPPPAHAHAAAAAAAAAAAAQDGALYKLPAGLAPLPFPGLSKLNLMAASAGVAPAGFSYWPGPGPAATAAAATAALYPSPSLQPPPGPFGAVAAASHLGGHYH
To be noted: protein: recombinant; tags: N-terminal GST; dsDNA, one strand shown. Summed up:
(§1)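 Pools were built from human transcription factors expressed in yeast as GST fusions, captured on glutathione beads and DNA-barcoded, along with a tag-only sample. Incubation with 200 nmole of a 16-mer random double-stranded DNA library lasted 30 min at room temperature in Tris/NaCl/DTT/glycerol buffer, and was followed by washing, 0.1% formaldehyde crosslinking, proximity ligation, PCR amplification and Illumina NextSeq500 sequencing. Binding signal is the quotient of each hexamer's read frequency for a factor and its frequency for the tag-only sample.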

The next assay deals with T2, ETV2 (Homo sapiens, UniProt O00321 1-342).
T2 sequence: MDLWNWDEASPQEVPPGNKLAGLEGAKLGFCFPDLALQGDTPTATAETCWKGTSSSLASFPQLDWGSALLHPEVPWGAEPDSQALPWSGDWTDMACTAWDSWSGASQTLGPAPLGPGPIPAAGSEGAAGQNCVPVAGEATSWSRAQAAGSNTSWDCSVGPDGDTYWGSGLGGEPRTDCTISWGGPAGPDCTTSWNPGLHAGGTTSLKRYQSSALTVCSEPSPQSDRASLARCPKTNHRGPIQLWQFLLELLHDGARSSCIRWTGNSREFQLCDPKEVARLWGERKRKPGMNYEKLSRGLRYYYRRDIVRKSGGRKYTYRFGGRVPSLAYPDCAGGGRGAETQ
To be noted: protein: recombinant; tags: N-terminal GST; dsDNA, one strand shown. Summed up:
as §1

A further assay has as its target CRX (Homo sapiens, UniProt O43186 1-299). The settings on record: protein: recombinant; tags: N-terminal GST; dsDNA, one strand shown. An outline of the steps: as §1
A further assay addresses T3, ELK3 (Homo sapiens, UniProt P41970 1-407).
T3 sequence: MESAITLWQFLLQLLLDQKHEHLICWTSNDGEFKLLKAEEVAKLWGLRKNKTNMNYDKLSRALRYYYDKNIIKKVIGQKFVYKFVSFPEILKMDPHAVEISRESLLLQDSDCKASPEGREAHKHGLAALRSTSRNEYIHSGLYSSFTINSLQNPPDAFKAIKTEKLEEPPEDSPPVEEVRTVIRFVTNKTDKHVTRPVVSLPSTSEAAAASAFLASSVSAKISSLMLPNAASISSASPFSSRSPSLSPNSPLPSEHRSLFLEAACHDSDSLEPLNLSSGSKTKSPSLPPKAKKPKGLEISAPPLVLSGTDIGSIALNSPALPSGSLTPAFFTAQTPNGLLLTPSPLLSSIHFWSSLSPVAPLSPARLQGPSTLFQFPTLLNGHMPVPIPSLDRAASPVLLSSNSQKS
The settings on record: protein: recombinant; tags: N-terminal GST; dsDNA, one strand shown. An outline of the steps: as §1

The target of another assay is T4, ELF5 (Homo sapiens, UniProt Q9UKW6-2 1-255).
T4 sequence: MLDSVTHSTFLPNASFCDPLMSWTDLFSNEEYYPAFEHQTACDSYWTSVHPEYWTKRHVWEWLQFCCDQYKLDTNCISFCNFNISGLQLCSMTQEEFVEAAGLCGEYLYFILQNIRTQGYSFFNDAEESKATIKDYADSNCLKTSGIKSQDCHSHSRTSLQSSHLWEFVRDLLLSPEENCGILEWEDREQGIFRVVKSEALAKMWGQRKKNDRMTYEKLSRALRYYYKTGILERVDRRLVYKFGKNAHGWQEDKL
To be noted: protein: recombinant; tags: N-terminal GST; dsDNA, one strand shown. Summed up:
as §1

A further assay concerns the target HSF1 (Homo sapiens, UniProt Q00613 1-529). The settings on record: protein: recombinant; tags: N-terminal GST; chain copies: 3; dsDNA, one strand shown. Summed up:
as §1

Chain of HSF1 (Q00613 whole entry): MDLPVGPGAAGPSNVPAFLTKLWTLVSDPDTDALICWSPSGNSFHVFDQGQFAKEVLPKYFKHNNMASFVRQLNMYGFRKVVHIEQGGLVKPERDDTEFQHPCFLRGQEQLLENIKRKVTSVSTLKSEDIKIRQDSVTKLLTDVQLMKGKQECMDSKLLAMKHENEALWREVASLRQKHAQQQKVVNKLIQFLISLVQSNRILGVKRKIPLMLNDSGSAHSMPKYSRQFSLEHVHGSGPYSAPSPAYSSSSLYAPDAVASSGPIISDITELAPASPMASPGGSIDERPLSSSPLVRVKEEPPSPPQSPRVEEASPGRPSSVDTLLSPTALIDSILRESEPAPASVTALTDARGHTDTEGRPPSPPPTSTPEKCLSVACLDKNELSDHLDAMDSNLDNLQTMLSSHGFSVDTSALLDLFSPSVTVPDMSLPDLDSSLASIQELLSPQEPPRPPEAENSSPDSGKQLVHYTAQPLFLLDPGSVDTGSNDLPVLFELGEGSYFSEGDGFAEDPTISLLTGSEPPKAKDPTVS
Chain of CRX (O43186 whole entry): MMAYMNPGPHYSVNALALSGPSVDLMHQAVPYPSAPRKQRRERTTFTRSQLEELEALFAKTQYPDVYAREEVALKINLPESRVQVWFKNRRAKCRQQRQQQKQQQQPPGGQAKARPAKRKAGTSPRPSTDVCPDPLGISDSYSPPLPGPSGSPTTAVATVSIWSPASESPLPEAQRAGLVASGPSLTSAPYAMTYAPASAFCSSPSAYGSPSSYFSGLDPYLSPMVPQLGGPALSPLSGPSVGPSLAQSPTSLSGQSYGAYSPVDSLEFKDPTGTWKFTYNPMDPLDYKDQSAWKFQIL

As to GCAGCT, the binding signal in the assay with FEV was 1.09 fold enrichment (6-mer frequency, TF over GST control); in the assay with ETV2, 1.06 fold enrichment (6-mer frequency, TF over GST control); in the assay with CRX, 1 fold enrichment (6-mer frequency, TF over GST control).
Regarding GTGCAT, the binding signal with ELK3 is 1.16 fold enrichment (6-mer frequency, TF over GST control); with FEV, 1.06 fold enrichment (6-mer frequency, TF over GST control); with ETV2, 1.02 fold enrichment (6-mer frequency, TF over GST control); with ELF5, 1.02 fold enrichment (6-mer frequency, TF over GST control).
Consider ACGCTC, for which, in the assay with ETV2, the binding signal is 1.02 fold enrichment (6-mer frequency, TF over GST control).
CATAAG: the binding signal with HSF1 is 1.13 fold enrichment (6-mer frequency, TF over GST control); in the assay with CRX it was 1.42 fold enrichment (6-mer frequency, TF over GST control).
For GTCTAT, the binding signal in the assay with ELK3 is 1.04 fold enrichment (6-mer frequency, TF over GST control); with ETV2 it was 1 fold enrichment (6-mer frequency, TF over GST control); with ELF5, 1.08 fold enrichment (6-mer frequency, TF over GST control).
Take TGGAAC: the binding signal is 1.02 fold enrichment (6-mer frequency, TF over GST control) in the assay with FEV and 1.86 fold enrichment (6-mer frequency, TF over GST control) with HSF1.
For the sequence AGTGCA, the binding signal is 1.13 fold enrichment (6-mer frequency, TF over GST control) in the assay with ELK3; 1.15 fold enrichment (6-mer frequency, TF over GST control) with FEV; 1.04 fold enrichment (6-mer frequency, TF over GST control) in the assay with ETV2; 1.1 fold enrichment (6-mer frequency, TF over GST control) with ELF5.
Turning to CGCGCG, the binding signal with ELK3 is 1.04 fold enrichment (6-mer frequency, TF over GST control); in the assay with ETV2, 1.05 fold enrichment (6-mer frequency, TF over GST control).
For CAGCCC, the binding signal with ELK3 is 1.11 fold enrichment (6-mer frequency, TF over GST control); with FEV, 1.13 fold enrichment (6-mer frequency, TF over GST control); with ETV2 it was 1.27 fold enrichment (6-mer frequency, TF over GST control); with ELF5, 1.01 fold enrichment (6-mer frequency, TF over GST control).
TGGAAG: the binding signal with HSF1 was 1.56 fold enrichment (6-mer frequency, TF over GST control); with ELF5, 1.07 fold enrichment (6-mer frequency, TF over GST control).
As to GGGGCT, in the assay with CRX, the binding signal was 1.11 fold enrichment (6-mer frequency, TF over GST control).
On to ACTCAG, for which the binding signal is 1.02 fold enrichment (6-mer frequency, TF over GST control) with FEV and 1.09 fold enrichment (6-mer frequency, TF over GST control) with ETV2.
As for AGCCAC, the binding signal is 1.11 fold enrichment (6-mer frequency, TF over GST control) with ELK3; 1.04 fold enrichment (6-mer frequency, TF over GST control) with FEV; 1.07 fold enrichment (6-mer frequency, TF over GST control) in the assay with ETV2.
For the sequence TCGAAC, the binding signal is 1.06 fold enrichment (6-mer frequency, TF over GST control) with ELK3; 2 fold enrichment (6-mer frequency, TF over GST control) with HSF1; 1.03 fold enrichment (6-mer frequency, TF over GST control) with ETV2; 1.07 fold enrichment (6-mer frequency, TF over GST control) with CRX; 1.04 fold enrichment (6-mer frequency, TF over GST control) with ELF5.
Turning to ACTGGT, the binding signal with ELK3 was 1.08 fold enrichment (6-mer frequency, TF over GST control); with ETV2 it was 1.08 fold enrichment (6-mer frequency, TF over GST control); with ELF5 it was 1.03 fold enrichment (6-mer frequency, TF over GST control).
In the case of ACACGG, the binding signal in the assay with ELF5 was 1.15 fold enrichment (6-mer frequency, TF over GST control).
For GCGAAA, the binding signal with HSF1 was 1.26 fold enrichment (6-mer frequency, TF over GST control).
Take GAAGCC: the binding signal in the assay with ELK3 is 1.05 fold enrichment (6-mer frequency, TF over GST control); in the assay with FEV, 1.05 fold enrichment (6-mer frequency, TF over GST control); with ETV2 it was 1.04 fold enrichment (6-mer frequency, TF over GST control); with ELF5 it was 1.07 fold enrichment (6-mer frequency, TF over GST control).
GGGAAA: the binding signal was 1.15 fold enrichment (6-mer frequency, TF over GST control) with HSF1 and 1.42 fold enrichment (6-mer frequency, TF over GST control) with ELF5.
For AGCACA, the binding signal in the assay with ELK3 is 1.06 fold enrichment (6-mer frequency, TF over GST control); with FEV, 1.12 fold enrichment (6-mer frequency, TF over GST control); in the assay with ETV2, 1.12 fold enrichment (6-mer frequency, TF over GST control); in the assay with ELF5, 1.05 fold enrichment (6-mer frequency, TF over GST control).
As to GTTACC, the binding signal was 1.08 fold enrichment (6-mer frequency, TF over GST control) in the assay with ELK3; 1.07 fold enrichment (6-mer frequency, TF over GST control) with FEV; 1.11 fold enrichment (6-mer frequency, TF over GST control) with ELF5.
In the case of TGGGTG, the binding signal in the assay with ELF5 is 1.04 fold enrichment (6-mer frequency, TF over GST control).
On to TGTTGT, for which the binding signal is 1.05 fold enrichment (6-mer frequency, TF over GST control) in the assay with ELK3; 1.11 fold enrichment (6-mer frequency, TF over GST control) with FEV; 1.05 fold enrichment (6-mer frequency, TF over GST control) with ELF5.
For the sequence GCTAGA, the binding signal with HSF1 was 1.96 fold enrichment (6-mer frequency, TF over GST control); in the assay with CRX, 1.15 fold enrichment (6-mer frequency, TF over GST control).
As for AGTAAA, the binding signal with ELK3 was 1.06 fold enrichment (6-mer frequency, TF over GST control); with HSF1, 1.09 fold enrichment (6-mer frequency, TF over GST control); in the assay with ELF5, 1.06 fold enrichment (6-mer frequency, TF over GST control).
As for GTACTG, the binding signal with ELK3 is 1.08 fold enrichment (6-mer frequency, TF over GST control).
Regarding GCCCCG, the binding signal was 1.12 fold enrichment (6-mer frequency, TF over GST control) with FEV and 1.06 fold enrichment (6-mer frequency, TF over GST control) with ETV2.
With CGCGCC, the binding signal with ELK3 was 1.05 fold enrichment (6-mer frequency, TF over GST control); with FEV it was 1.08 fold enrichment (6-mer frequency, TF over GST control); with ELF5 it was 1.03 fold enrichment (6-mer frequency, TF over GST control).
Turning to GAACTG, the binding signal with ETV2 was 1.02 fold enrichment (6-mer frequency, TF over GST control); in the assay with ELF5 it was 1.01 fold enrichment (6-mer frequency, TF over GST control).
As for CACAGC, the binding signal was 1.07 fold enrichment (6-mer frequency, TF over GST control) in the assay with ELK3; 1.03 fold enrichment (6-mer frequency, TF over GST control) with FEV; 1.05 fold enrichment (6-mer frequency, TF over GST control) in the assay with ETV2.
Regarding CAAACA, the binding signal with ELK3 was 1.17 fold enrichment (6-mer frequency, TF over GST control); with FEV, 1.1 fold enrichment (6-mer frequency, TF over GST control); with ETV2, 1.13 fold enrichment (6-mer frequency, TF over GST control); with ELF5, 1.11 fold enrichment (6-mer frequency, TF over GST control).
As for AACGCA, the binding signal was 1.06 fold enrichment (6-mer frequency, TF over GST control) with ELK3; 1.11 fold enrichment (6-mer frequency, TF over GST control) with FEV; 1.1 fold enrichment (6-mer frequency, TF over GST control) with ETV2; 1.04 fold enrichment (6-mer frequency, TF over GST control) with ELF5.
As to ATCCGT, the binding signal in the assay with FEV was 1.1 fold enrichment (6-mer frequency, TF over GST control); with CRX, 1.08 fold enrichment (6-mer frequency, TF over GST control); with ELF5, 1.17 fold enrichment (6-mer frequency, TF over GST control).
In the case of GTGCCC, the binding signal with FEV is 1 fold enrichment (6-mer frequency, TF over GST control).
Turning to GCCGGA, the binding signal with ELK3 was 1.11 fold enrichment (6-mer frequency, TF over GST control); with FEV it was 1.59 fold enrichment (6-mer frequency, TF over GST control); with ELF5, 1.05 fold enrichment (6-mer frequency, TF over GST control).
On to AGTTAC, for which, in the assay with ELK3, the binding signal was 1.03 fold enrichment (6-mer frequency, TF over GST control).
